# From PubChem BioAssay
# Rows were chosen to be rich in hits. Some 1.6% of all compounds tested hit in one or more screens of this group.
# KCNQ2 inh – KCNQ2 (rat) channel inhibition; AID 2156; B-score at 10 µM; CHO-K1 KCNQ2, FluxOR thallium flux, 20 min; hits give low values; 310,000 tested, 1.1% active;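 active means fluorescence ratio B-score at most minus 3 library SDs, with starting brightness B-score within 2 library SDs, cut at about -5.5 in these data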
# Target sequence (O88943 whole entry, looked up): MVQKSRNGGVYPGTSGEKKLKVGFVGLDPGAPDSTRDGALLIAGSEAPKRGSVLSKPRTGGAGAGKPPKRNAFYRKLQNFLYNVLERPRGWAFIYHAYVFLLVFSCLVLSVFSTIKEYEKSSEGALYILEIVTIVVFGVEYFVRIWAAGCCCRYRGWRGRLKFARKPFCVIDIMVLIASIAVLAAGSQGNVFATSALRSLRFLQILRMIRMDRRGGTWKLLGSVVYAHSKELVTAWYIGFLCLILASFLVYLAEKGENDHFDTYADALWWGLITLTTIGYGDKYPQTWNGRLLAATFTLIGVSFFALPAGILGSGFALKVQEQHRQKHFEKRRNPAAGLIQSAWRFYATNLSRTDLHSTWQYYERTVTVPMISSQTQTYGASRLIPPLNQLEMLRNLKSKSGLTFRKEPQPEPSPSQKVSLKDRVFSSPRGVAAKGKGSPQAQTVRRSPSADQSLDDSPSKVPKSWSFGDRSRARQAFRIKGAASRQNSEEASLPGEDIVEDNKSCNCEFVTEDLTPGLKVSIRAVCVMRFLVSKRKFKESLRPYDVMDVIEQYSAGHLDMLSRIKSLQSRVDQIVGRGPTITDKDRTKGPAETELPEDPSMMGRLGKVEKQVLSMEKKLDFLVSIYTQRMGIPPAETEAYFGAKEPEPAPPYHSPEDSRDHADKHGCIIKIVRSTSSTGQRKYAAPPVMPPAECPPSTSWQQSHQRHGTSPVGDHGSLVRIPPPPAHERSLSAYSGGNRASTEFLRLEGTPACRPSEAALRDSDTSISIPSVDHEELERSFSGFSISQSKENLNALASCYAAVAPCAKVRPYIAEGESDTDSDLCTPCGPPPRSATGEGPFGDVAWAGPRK
# KCNQ2 enhance – KCNQ2 (rat) channel potentiation; O88943; CHO-K1 KCNQ2, FluxOR thallium flux fluorescence; hits give high values; B-score at 10 µM; 310,000 tested, 0.54% active; AID 2239;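 active means fluorescence ratio B-score at least 3 SD of library B-scores, with initial fluorescence B-score within 3 of them, cut at about 5.3 in these data; same plate scores as AID 2156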;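 further: B-score of peak minus minimum over baseline fluorescence ratio after K+ and Tl+ stimulus; positive B-score means potentiation of KCNQ2 with more thallium influx and brighter signal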
# An asterisk follows results filed as active; i = inactive; . = no result given.
SMILES,KCNQ2 inh,KCNQ2 enhance
COc1cccc(-c2cc3nc4c(c(NCC(C)(C)CN(C)C)n3n2)CCCC4)c1,-7.7*,-7.7
O=C(Nc1nnc(-c2ccncc2)o1)c1ccccc1F,i,.
CCc1c(C)nc2cc(-c3ccc(Cl)cc3)[nH]n2c1=O,i,2
N#Cc1c(NCCO)nc(NCc2ccccc2)c2c1CCN(Cc1ccccc1)C2,i,.
Cc1[nH]n(-c2ccc(Cl)cc2)c(=O)c1/C=N/c1nnc(-c2ccccc2)s1,i,20*
C[C@H](NC(=O)c1ccccc1Cl)C(=O)OCCOc1ccc(Cl)cc1,i,.
Cc1cccc(COCC(Cc2ccccc2)N2CCN(C(=O)c3cccc(C)c3)CCC2=O)c1 (configuration not stated),-5.8*,-5.8
O=C1N(c2ccccc2)C(c2ccccc2)N2CCCN12 (configuration not stated),i,0.83
CCCCCC1(C)NC(=S)N(c2ccccc2)N1 (configuration not stated),i,.
O=[N+]([O-])c1ccc(CN2CCN(c3ccc([N+](=O)[O-])cc3)CC2)cc1,i,.
O=C(COC(=O)c1ccc(S(=O)(=O)N2CCCC2)cc1)NCc1ccc(Cl)cc1,i,0.32
CCC[C@@H](CN[C@@H](CNC)C(C)C)NCCCCc1ccccc1,i,.
Cc1cccc(OCCC(=O)OCC(=O)N2CCc3ccccc32)c1,i,.
CCOC(=O)N1CC=C2C(C#N)=C(N)C(C#N)(C#N)[C@H](c3cccs3)C2C1 (some centres not stated),i,.
CCCCNC(=O)C1c2cc(OC)c(OC)cc2C(=O)N(C)C1c1ccc(OC)cc1 (configuration not stated),i,.
Cc1ccc(-n2cc(CNCCc3cscn3)c(-c3ccc(F)cc3)n2)cc1,-6.8*,-6.8
C=CCn1c(SCc2cc(=O)n3ccsc3n2)nc2sc(C)c(C)c2c1=O,-9*,-9
Cc1cccc(NC(=O)[C@H](Cc2c[nH]c3ccccc23)NC(=O)[C@@H]2Cc3ccccc3CN2)c1,-6.5*,-6.5
CCOc1ccc(NC(=O)NNC(=O)COc2ccc3ccccc3c2)cc1,i,0.13
COc1ccc(CCCc2nnc(SCC(=O)NN)o2)c(C)c1,i,1.8
CCOC(=O)C1CCN(c2cc3c(cc2NC(=O)c2ccccc2Cl)n(C)c(=O)n3C)CC1,i,.
CN1CCN(c2c(/C=N/O)c3ccccc3n2C)CC1,i,1.7
Cc1ccc2c(CN3C(=O)NC4(CCCCC4)C3=O)cc(=O)oc2c1C,-6.6*,-6.6
COc1cc(/C=C2\C(=O)ON=C2c2ccccc2)cc(Cl)c1O,i,2.9
Cc1ccc(Cl)cc1N1CCN(C(=O)C2(S(=O)(=O)c3ccc(Cl)cc3)CC2)CC1,-6.2*,-6.2
SMILES,KCNQ2 inh,KCNQ2 enhance
Cc1ccccc1C(=O)O/N=C/c1c(N2CCOCC2)n(C)c2ccccc12,-7.6*,-7.6
Cc1ccc(C(C)C)c(OCC(=O)Nc2ccccc2N2CCN(C)CC2)c1,i,.
CCN(CC)c1c([N+](=O)[O-])c(=O)n(C)c2ccccc12,i,.
CC(=O)N1CCN(c2nc(CC(C)C)c3c(c2C#N)CCC3)CC1,i,.
Cc1ccc(O)c(C2=Nc3ccccc3N=C(c3cccs3)C2)c1,-5.6*,-5.6
O=C(CCC(=O)N1CCCCC1)Nc1ccc(Cl)c(Cl)c1,i,.
CN1CCN(/N=C/c2c3ccccc3c(Cl)c3ccccc23)CC1,-7.1*,-7.1
CCOC(=O)CSc1nc2ccccc2c(=O)n1C1CCCC1,-5.8*,-5.8
COCCCN1C(=O)C(=O)/C(=C(/O)c2ccc(S(=O)(=O)N3CCOCC3)cc2)C1c1ccc(OC)cc1 (configuration not stated),i,0.05
O=C(Cc1coc2cc3c(cc12)CCC3)NC1CCCCCCC1,i,12*
COC(=O)c1cc(-c2c(-c3ccc4c(c3)OCO4)noc2-c2ccsc2)cc([N+](=O)[O-])c1,i,.
COc1cc(CN2CCCC(N3CCN(c4ccccc4C)CC3)C2)cc(Cl)c1O (configuration not stated),i,1.3
Cc1cc(NC(=O)CS(=O)(=O)c2cn(Cc3ccc(F)cc3)c3ccccc23)no1,i,.
Cc1ccc(CC(=O)Nc2nnc(-c3ccc(F)cc3)o2)c(C)c1,i,0.87
C=CCn1c(SCc2csc(C)n2)nc2sc3c(c2c1=O)CCCCC3,-8.1*,-8.1
CN1/C(=C\C(=O)COC(=O)c2ccc(O)c(O)c2)C(C)(C)c2ccccc21,-6.5*,-6.5
Cc1ccccc1NC(=O)C1C2CCCCC21 (configuration not stated),i,.
O=C1c2ccccc2C(=O)C12OC(c1ccccc1)C1(C(=O)c3ccccc3C1=O)C2c1ccc([N+](=O)[O-])cc1 (configuration not stated),-7.9*,-7.9
CCOC(=O)c1ccc(-c2nnc(-c3ccc(Cl)cc3Cl)o2)cc1,i,.
Cc1c(Cl)cccc1NS(=O)(=O)c1cn(C)c(=O)n(C)c1=O,i,2.5
Cc1ccc(OCC(=O)N(C)CC(=O)Nc2cccc(F)c2)cc1,i,0.05
COc1ccccc1OCCCOc1c(C)cc(C)cc1Br,i,0.79
COc1ccc(C(=O)Nc2nccs2)cc1[N+](=O)[O-],i,0.61
O=C(O)c1ccc(CN2C(=O)c3cccc4c([N+](=O)[O-])ccc(c34)C2=O)cc1,-8.6*,-8.6
O=C(O)c1ccc(CN2C(=O)c3ccccc3S2(=O)=O)cc1,i,0.79
SMILES,KCNQ2 inh,KCNQ2 enhance
COc1ccc(C(=O)CSc2nc3ccccc3n2CC(=O)c2ccccc2)cc1,i,.
CCCOP(=O)(OCCC)C(Nc1ccc(C(=O)O)cc1)c1ccccc1 (configuration not stated),i,0.14
O=C(CSc1nn(-c2ccc(Cl)cc2)c(=S)s1)N1CCN(C(=O)c2ccco2)CC1,i,0.6
CCCCCCN1CC(=O)N2Cc3[nH]c4ccccc4c3C[C@H]2C1=O,-6.9*,-6.9
Cc1nnc(SCC(=O)Nc2cccc(C(F)(F)F)c2)n1Cc1ccco1,i,.
CC(C)(C)n1nc2c(c1NC(=O)Cc1cccs1)CSC2,i,9.5*
Cc1ccc(S(=O)(=O)N(C)c2ccc(C(=O)NCC(c3cccs3)N3CCOCC3)cc2)cc1 (configuration not stated),i,.
Cc1ccc(Cn2nnc3c(=O)[nH]c(C4CCCN(C(=O)Nc5ccc(F)cc5F)C4)nc32)cc1 (configuration not stated),i,.
O=C(c1cccs1)N(Cc1ccc(F)cc1)C1CCS(=O)(=O)C1 (configuration not stated),i,.
Cc1ccccc1C(=O)N1CCC(C(=O)Nc2nccs2)CC1,i,.
COc1cc(/C=C/c2ccc3cccc(OC)c3n2)c(OC(C)=O)c([N+](=O)[O-])c1,-5.6*,-5.6
C/C(=N\Nc1nncc2ccccc12)c1ccc(OCC(=O)N(C)C)cc1,i,2.5
COc1ccc(Br)cc1CSC(=N)N,i,0.16
Cc1nc2ccc(NC(=O)CS(=O)(=O)c3ccccc3)cc2s1,i,.
O=C(Nc1nnc(-c2ccccc2Cl)s1)c1ccccc1F,i,.
Cc1cccc(C(=O)NC(=S)N2CCc3ccccc3C2)c1,i,8.4*
Cc1ccc(Nc2cc(-c3ccccc3)nc3ncnn23)cc1,i,.
